NPC1 prom act: activators of NPC1 promoter. Huh7 NPC1 promoter luciferase reporter, 24 h. Potency, µM (doses to about 9.22 µM), most hits filed as activators. actives 2.4% (n = 320,000). AID 485313; further: nearly all actives have a fitted effect of over 60% in size
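Stably transfected Huh7 (NPC1 promoter→luciferase), 1500 cells/well in Opti-MEM + 10% FBS, 2 h settle, then compound 24 h at 37 °C. Luminescence after 10 min with Amplite reagent.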
Rab9 promoter act: activators of Rab9 promoter; Huh7 Rab9 promoter-luciferase reporter, luminescence, 24 h; Potency, µM (top dose mostly 9.22 µM), usual class: activators; actives 2.8% (n = 320,000); further: nearly all actives have a fitted effect of over 60% in size
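Huh7 cells stably carrying a Rab9 promoter-luciferase reporter, 1500 cells per well in OP-MEM I with 10% FBS, treated with compound 24 hours at 37C. Luciferase activity read by luminescence after 10 minutes with Amplite reagent.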
SMN2 splice up: SMN2 splice variant enhancement; HEK293 SMN2-luciferase splicing reporter, luminescence, 30-36 h; Potency, µM (top dose mostly 46.1 µM), hits mostly activators; actives 2.8% (n = 210,000); further: nearly all actives have a fitted effect of over 55% in size
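qHTS luciferase splicing reporter: luminescence rises when SMN2 exon 7 is included in transfected HEK293 cells. Compound exposure lasted 30-36 h at 37C, with 4.5 mM final sodium butyrate as control, followed by a ONE-Glo read.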
ELG1 genotoxic: inducers of genotoxicity in HEK293T ELG1-luciferase cells; HEK293T ELG1-luciferase reporter, luminescence, 16 h; Potency, µM (top dose mostly 46 µM), usual class: activators; actives 1.3% (n = 330,000); further: nearly all actives have a fitted effect of over 60% in size
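ELG1-luciferase HEK293T cells, 2,000/well; compound pinned in; 16 hr, 37 °C, 5% CO2; ONE-Glo, 30 min RT; luminescence on CCD imager.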
FLuc counter: firefly luciferase modulation, counter-screen for miR-21 project; P08659; purified FLuc, Km substrates, luminescence inhibition; Potency, µM (series often up to 57.5 µM), usual class: inhibitors; actives 6.9% (n = 360,000); AID 588342; further: nearly all actives have a fitted effect of over 55% in size
Target sequence (P08659 whole entry, looked up): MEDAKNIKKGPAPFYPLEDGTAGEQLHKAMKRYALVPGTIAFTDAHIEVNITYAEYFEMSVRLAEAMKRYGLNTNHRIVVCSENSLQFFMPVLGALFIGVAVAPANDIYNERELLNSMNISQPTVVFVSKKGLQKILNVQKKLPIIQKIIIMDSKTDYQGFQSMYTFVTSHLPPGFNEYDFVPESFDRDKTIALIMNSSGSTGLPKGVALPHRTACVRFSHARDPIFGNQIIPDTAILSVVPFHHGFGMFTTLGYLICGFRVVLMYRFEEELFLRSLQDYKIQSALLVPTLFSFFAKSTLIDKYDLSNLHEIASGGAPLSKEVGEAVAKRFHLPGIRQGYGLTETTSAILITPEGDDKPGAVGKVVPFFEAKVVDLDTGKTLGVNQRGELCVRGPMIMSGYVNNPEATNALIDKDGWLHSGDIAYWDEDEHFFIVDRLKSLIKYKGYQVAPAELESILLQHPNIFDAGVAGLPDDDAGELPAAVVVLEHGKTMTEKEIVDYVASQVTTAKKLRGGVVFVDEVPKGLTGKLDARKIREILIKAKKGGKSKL
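Purified P. pyralis luciferase (10nM final) with 10uM D-luciferin and 10uM ATP (Km levels) in 50mM Tris acetate pH 7.5, 10mM Mg acetate, 0.01% Tween-20, 0.05% BSA; qHTS 6-point titration, ~60 µM downward; luminescence read.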
Of the large screens only hits and unclear results are named; the others gave an inactive call. Most compounds without a hit are left out; they make up all but 7.4% or so of the library. The call rests on the fitted dose curve; in most records, active means well fitted curve in the direction sought with a large enough effect; inconclusive means small, poorly fitted or top-dose-only effect, or another doubt; inactive means no such curve, though single readings can be large; an effect the other way counts as inactive or inconclusive.

Cc1cc(C)n(-c2ccc(C(=O)NC3=NCCS3)cc2)n1	NPC1 prom act inconclusive, Rab9 promoter act 3.2µM, SMN2 splice up inconclusive, ELG1 genotoxic inconclusive, FLuc counter 15µM
COc1cc(/C=N/NC(=O)c2ccc(N)cc2)ccc1OC(=O)c1cccc(C)c1	none (no result: SMN2 splice up)
O=C(COc1ccc(Cl)cc1)Nc1ccc2[nH]ncc2c1	none (no result: SMN2 splice up)
COc1cc(/C=N/Nc2nc(N3CCCCC3)nc(N3CCCCC3)n2)ccc1OC(=O)c1ccco1	none
CC1CCN(CCCNC(=O)c2cc3sccc3n2C)CC1	none (no result: SMN2 splice up)
O=c1c(O)cc(C2Oc3cc(O)cc(O)c3CC2O)cc2c(C3Oc4cc(O)cc(O)c4CC3O)cc(O)c(O)c12 (centres undefined)	none (no result: NPC1 prom act, Rab9 promoter act, ELG1 genotoxic, FLuc counter)
CCOc1ccc(NC(=O)COc2ccc3c(c2)OCO3)cc1	none (no result: SMN2 splice up)
CCOc1ccc(C(=O)Nc2cc(-c3ccccc3)no2)cc1	SMN2 splice up inconclusive, FLuc counter 1.5µM (no result: NPC1 prom act, Rab9 promoter act, ELG1 genotoxic)
O=C(COc1ccc(Br)cc1Br)NC1CCS(=O)(=O)C1 (centres undefined)	none (no result: SMN2 splice up)
COCCNC(=S)N/N=C(\C)c1ccccc1OC	none
Cc1ccc(-c2nsc(SCC(=O)NCC3CCCO3)n2)cc1 (centres undefined)	FLuc counter 17µM
COc1ccc(Cl)cc1NC(=O)C(C)OC(=O)Cn1cc(C(F)(F)F)ccc1=O (centres undefined)	none (no result: SMN2 splice up)
COc1ccc(-c2ccc(SCC(=O)NCC3CCCO3)nn2)cc1OC (centres undefined)	FLuc counter inconclusive (no result: SMN2 splice up)
COc1ccc(S(=O)(=O)Nc2cc3c(cc2NCc2ccccc2)n(C)c(=O)n3C)cc1	SMN2 splice up 10µM, FLuc counter 24µM (no result: NPC1 prom act, Rab9 promoter act, ELG1 genotoxic)
CN=C1N(C)C[C@@H]2[C@@H]3C(=O)N(C)C(=O)[C@@H]3[C@](C)(C(=O)OC)N12	none (no result: NPC1 prom act, Rab9 promoter act, SMN2 splice up, FLuc counter)
CCOC(=O)/C=C/c1ccc2oc3ccccc3c(=O)c2c1	NPC1 prom act 3.55µM, Rab9 promoter act 3.98µM, ELG1 genotoxic inconclusive, FLuc counter 2.39µM (no result: SMN2 splice up)
O=C(COc1ccccc1Cl)c1ccc[nH]1	Rab9 promoter act inconclusive, SMN2 splice up inconclusive, ELG1 genotoxic inconclusive, FLuc counter inconclusive
Cc1ccc(C(=O)Nc2cccnc2Cl)cc1Cl	NPC1 prom act inconclusive, Rab9 promoter act inconclusive, ELG1 genotoxic 18.3µM, FLuc counter 16.9µM (no result: SMN2 splice up)
Nc1nc(N)nc(CCCc2nc(N)nc(N)n2)n1	none (no result: NPC1 prom act, Rab9 promoter act, ELG1 genotoxic, FLuc counter)
CCC1C(=O)C[C@H]2CCN3C(=O)CCCC1C23 (some centres undefined)	none (no result: NPC1 prom act, Rab9 promoter act, SMN2 splice up, FLuc counter)
Cc1ccc(/C=N/NC(=O)c2c[nH]c3ccccc23)s1	NPC1 prom act 1.58µM, Rab9 promoter act 0.562µM, SMN2 splice up 12.6µM, FLuc counter 7.57µM
CN1CCN(C(=O)Nc2cccc(-c3ccccc3)c2)CC1	none (no result: SMN2 splice up)
CCOC(=O)CSc1nnc(NC(=O)CN2CCCCC2)s1	none (no result: SMN2 splice up)
O=C(Cn1c(=O)n(CC2CCCO2)c(=O)c2ccccc21)Nc1ccc(F)cc1F (centres undefined)	none (no result: NPC1 prom act, Rab9 promoter act, ELG1 genotoxic)
CCOc1ccc(/C=C2\SC(=S)N(Nc3ccccc3)C2=O)cc1OC	FLuc counter 11µM
Cc1nc2ccccn2c1C(=O)N/N=C/c1ccccc1	none (no result: SMN2 splice up)
COc1cccc(CN2c3ccccc3-c3nc(SCC(=O)Nc4cccc(C)c4)ncc3S2(=O)=O)c1	none (no result: NPC1 prom act, Rab9 promoter act, ELG1 genotoxic)
NNC(=O)C(Cc1ccc(O)cc1)N1Cc2ccccc2C1=O (centres undefined)	none (no result: SMN2 splice up)
COC1=C/C(=C/c2c(N)n3cc(C)sc3nc2=O)C=CC1=O	FLuc counter 3.79µM
COCn1c(COc2ccc3ccccc3c2)nc2ccccc21	NPC1 prom act 2.8µM, Rab9 promoter act 2.5µM, SMN2 splice up 11µM, ELG1 genotoxic inconclusive, FLuc counter 2.4µM
O=C1c2cccc3cccc(c23)C(=O)N1OS(=O)(=O)c1ccc(Br)cc1	none
CCOc1cc(/C=N/Nc2ccc(C(=O)O)cc2)ccc1OC(=O)c1ccccc1C	NPC1 prom act 1.41µM, Rab9 promoter act 3.98µM, FLuc counter inconclusive (no result: SMN2 splice up)
CCOc1ccc(-c2nc(-c3ccccc3C)no2)cc1	NPC1 prom act 0.63µM, Rab9 promoter act 0.45µM, SMN2 splice up 1.6µM, ELG1 genotoxic 0.73µM, FLuc counter 1.1µM
C=CCn1c(COc2ccccc2)nnc1SCC(=O)Nc1ccc2c(c1)OCCO2	none
CSCc1ccc(C(=O)NCc2ccccc2)cc1	FLuc counter 27µM
COc1cc(-c2nnc(-c3ccccc3)o2)cc(OC)c1OC	none
Cc1cc(C(=O)COc2ccccc2Cl)c(C)n1-c1ccc2c(c1)OCO2	SMN2 splice up inconclusive, ELG1 genotoxic inconclusive, FLuc counter 21µM
Cc1ccc(/C=N/NC(=O)Cc2cccs2)o1	none
Nc1nc(SCCc2ccccc2)c2[nH]cnc2n1	none (no result: NPC1 prom act, Rab9 promoter act, ELG1 genotoxic, FLuc counter)
CCc1ccc(NC(=O)CSc2ncc(S(=O)(=O)c3cc(C)ccc3C)c(=O)[nH]2)cc1	FLuc counter 9.5µM (no result: NPC1 prom act, Rab9 promoter act, ELG1 genotoxic)
CC(=O)c1cc(CN2CCN(C(C)C)C(CCO)C2)cs1 (centres undefined)	none (no result: SMN2 splice up)
N#C/C(=C\c1c[nH]c2ccccc12)C(=O)NC1CC1	NPC1 prom act 3.55µM, Rab9 promoter act inconclusive, ELG1 genotoxic inconclusive, FLuc counter 7.57µM (no result: SMN2 splice up)
COc1cccc(-c2nc(-c3ccc(NC(=O)c4ccncc4)cc3)no2)c1	none
O=C(Nc1ccc(NC(=O)c2cc3ccccc3o2)cc1)c1ccc2c(c1)OCCO2	none
CC(C)NC(=O)NC(=O)COc1ccc(Br)cc1Br	NPC1 prom act 1µM, Rab9 promoter act 2µM, SMN2 splice up 2.5µM, ELG1 genotoxic 3.3µM, FLuc counter 1.2µM
CC(C)OC(=O)c1sc2nc(-c3ccccc3)ccc2c1N	NPC1 prom act 0.32µM, Rab9 promoter act 0.45µM, ELG1 genotoxic inconclusive, FLuc counter 0.3µM
Cc1ccc(NC(=O)c2ccc3nc[nH]c3c2)cc1C	NPC1 prom act 2.8µM, Rab9 promoter act 1.8µM, SMN2 splice up 11µM, ELG1 genotoxic inconclusive, FLuc counter 9.5µM

Screening results from PubChem BioAssay.
